Shown is part of a subset that was picked to be rich in hits.
KDM5B inh: blocks human KDM5B histone demethylase activity. KDM5B demethylase, FDH-coupled NADH fluorescence (FDH is formaldehyde dehydrogenase). Potency, µM (highest dose often 57.7 µM), hits mostly inhibitors. 220,000 compounds, 2.6% hits. Q9UGL1. AID 1347165; active = well fitted inhibition curve with a large enough effect; also: 0% is about no effect; nearly all actives have a fitted effect of over 70% in size
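Measured: NADH fluorescence change, 30 min, RT. System: KDM5BΔAP 200 nM final, H3K4me3 peptide, α-KG, Fe(II), ascorbate, NAD⁺ plus FDH, pH 7.5 HEPES. Compounds: titrated, 10 min pre-incubation with enzyme.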
Numbers without * were called inactive; i = inactive. Potency is read from the fitted curve at half-maximal effect.

SMILES	KDM5B inh
Cc1cccc(C(C)NNC(=O)C(O)(c2cccc(C)c2)c2cccc(C)c2)c1 (centres undefined)	i
CSc1ccc(NC(=O)c2n[nH]c(=O)c3ccccc23)cc1	i
CNC(=S)Nc1ccc(N2CCN(c3ccc(C(F)(F)F)cn3)CC2)nc1	i
Fc1ccc(CNc2ncnc3onc(-c4cc(F)cc(F)c4)c23)cc1	i
CN(C)C(=O)N1Cc2ccccc2OC2(CCN(C(=O)c3ccnc(N)c3)CC2)C1	89µM*
Cn1c(=O)c2c(nc(N3CCc4ccccc4C3)n2Cc2c(F)cccc2Cl)n(C)c1=O	i
CC(=O)N[C@H]1CCN(C(=O)C[C@@H]2[C@H](O)CCC3[C@](C)(CO)[C@H](OC(=O)Nc4cccc(F)c4)CC[C@]32C)C1 (some centres undefined)	i
CCCc1cc(=O)oc2cc(OCC(=O)NCc3cccnc3)c(Cl)cc12	i
CN(C(=O)c1ccc2c(c1)NC(C)(COCC1CC1)CO2)c1ccccc1 (centres undefined)	i
COC(=O)CNC(=O)c1nc(-c2ccccc2OC)c2ccccn12	89µM*
Cc1ccc2nc([C@H]3CCN(Cc4cccs4)C3)[nH]c2c1	i
C[C@H](O)CNC(=O)C(=O)Nc1ccc(C(F)(F)F)nc1	i
COc1ccc2[nH]c3c(c2c1)CCN(C)C31CCN(C(=O)c2ccncc2)CC1	i
CCn1nccc1C(=O)Nc1ccc(-c2nnc3n2CCCC3)cc1	i

Source: PubChem (National Center for Advancing Translational Sciences (NCATS))
